aSyn 5UTR act: Activators working through SNCA 5'UTR binding (MLPCN); AID 1814; 7.1% of 300,000 active; alpha-synuclein 5'UTR reporter, activators screen; activity score, % (tested at 7.5 µM), hits read low; in the data active = activity score below about -60%
Starred values were filed as active, the others as inactive. These entries were drawn from the full list.

SMILES	aSyn 5UTR act
c1ccc(Nc2nc3ccccc3[nH]2)nc1	-169*
Cc1nn(-c2cccc(C(F)(F)F)c2)c(Cl)c1/C=N/Nc1cccc(C(=O)O)c1	-108*
Cc1cccc(N=C/C(C(=O)C(F)(F)F)=C(\O)c2ccco2)c1	-167*
CN1CCN(c2ccc(NC(=S)NC(=O)/C=C/c3ccco3)cc2)CC1	-147*
O=C(O)c1ccccc1-c1csc(-c2ccccc2)n1	-118*
O=C(NC1=NCCS1)c1cc(-c2ccc(-c3ccccc3)cc2)nc2ccccc12	-88*
CNc1nnc(-c2ccc(OC)cc2)s1	-75*
Cc1cc(C(=O)Nc2ccccc2)oc1C	-112*
CC(C)(C)c1ccc(C(=O)Nc2ccc([N+](=O)[O-])cn2)cc1	-72*
CCc1cccc(NC(=O)c2ccc(Br)o2)c1	-116*
CCc1ccc(Nc2nnc(SCC(=O)Nc3cccnc3Cl)s2)cc1	-64*
Cc1ccccc1CNC(=O)Cc1ccccc1[N+](=O)[O-]	-96*
CCN(CC)c1ccc(O)c(C=Nc2ccc(C)c(C)c2)c1	-77*
COc1ccccc1Nc1nc(NCC(C)C)nc(N)c1[N+](=O)[O-]	77
CC1CCCN(c2ccc(C(=O)NCc3ccccc3)cn2)C1 (stereo not given)	-103*
C/C(=N\Nc1cccc(C(F)(F)F)c1)c1ccc(O)cc1	-76*
Cc1ccc(NC(=O)c2cncc(Br)c2)c(O)c1	-196*
Cc1nn2c(=O)c(NC(=O)c3ccc(Cl)cc3)cnc2s1	-66*
CCS(=O)(=O)N1Cc2ccccc2CC1C(=O)Nc1nc2ccccc2[nH]1 (stereo not given)	-101*
COC(=O)c1ccc(NC(=O)c2ccccc2SC)cc1	-67*
N/C(=N\OC(=O)c1ccc(Cl)cc1)c1ccccn1	63
O=C(NCCc1c[nH]c2ccccc12)c1cnccn1	-80*
COc1ccc(-c2cc(=O)c3ccccc3s2)cc1	-248*
Cc1ccc(C)c(N(CC(=O)Nc2ccc(-c3nc4ccc(C)cc4s3)cc2)S(C)(=O)=O)c1	-80*
Cc1ccc(Nc2ncnc(-n3cccc3)n2)cc1Cl	-125*
SMILES	aSyn 5UTR act
COc1cc(/C=N/NC(N)=S)ccc1OCc1ccc(C)cc1	-179*
CC(C)c1nnc(NC(=O)c2cc3ccccc3o2)s1	-135*
Cc1ccc2nc(-c3ccc(N4C(=O)CC(N5CCC(C(N)=O)CC5)C4=O)cc3)sc2c1 (stereo not given)	-72*
CCCCCCc1cc2cc(C(=O)Nc3cccc(OC)c3)c(=O)oc2cc1O	63
O=C(NCc1cccnc1)c1c[nH]c2cc3c(cc2c1=O)OCCO3	-123*
COC(=O)c1ccc(CSC2=NCCS2)cc1	-83*
Cc1ccc(NC(=O)CSc2nccn2Cc2ccco2)cc1	-85*
Cc1nn(C)c(C)c1CNC(=O)Nc1ccc2c(c1)OCO2	-72*
CC(C)c1ccc(-c2nnn(CCC(=O)O)n2)cc1	118
Cc1ccc(NCCC(=O)c2cccs2)cc1C	-187*
Cc1ccc(Nc2nc(-c3c(C)nc4ncccn34)cs2)cc1	84
Nc1ccc(C(=O)OCC(=O)N2CCOCC2)cc1[N+](=O)[O-]	-71*
O=C(CN1CCCC1)Nc1nnc(-c2cccs2)s1	-118*
COc1cc(-c2noc(C)c2C#Cc2ccccn2)cc(OC)c1OC	86
CN1/C(=C\C(=O)c2cccc([N+](=O)[O-])c2)Sc2ccccc21	-83*
COc1ccc2cc(S(=O)(=O)c3ccccc3)c(=O)oc2c1	-75*
COc1ccc(NC(=O)C(=O)c2cn(CC(=O)N3CCCC3)c3ccccc23)c(OC)c1	-86*
OC(COc1ccc(CNCCc2ccc(C(F)(F)F)cc2)cc1)CN1CCCCC1 (stereo not given)	82
O=C1/C(=C/c2ccccc2[N+](=O)[O-])COc2ccccc21	-114*
CCOc1ccc(-c2nnc(-c3ccco3)o2)cc1OCC	-76*
CC1(C)CC(=O)c2c(O)cc(OCc3ccc([N+](=O)[O-])cc3)cc2O1	-150*
Cc1ccc(OCC(=O)Nc2ccccc2F)cc1C	-178*
Nc1ccccc1C(=O)Nc1ccc(Cl)cc1Cl	-120*
Cc1ccn2c(NC3CCCC3)c(-c3cccs3)nc2c1	-116*
CC1CCc2nc(/C(C#N)=C/c3ccncc3)sc2C1 (stereo not given)	-114*
SMILES	aSyn 5UTR act
CC(=O)Nc1sc(C)c(C)c1C(=O)OCC(=O)N(CC(C)C)c1c(N)n(Cc2ccccc2)c(=O)[nH]c1=O	77
Cc1cccc2cc(C#N)c(SCC(=O)N3CC(=O)Nc4ccccc43)nc12	110
CN(C)/C=C(\C#N)C(=O)N/N=C/c1ccccc1	-69*
Cc1ccc2c(COC(=O)C34CC5CC(CC(C5)C3)C4)cc(=O)oc2c1	-152*
Cc1csc(NC(=O)CCCc2cccs2)n1	-77*
N/C(=N\c1nc2ccccc2o1)NC(=O)c1ccc(F)cc1	-132*
CCOc1ccc(C(=O)NC(=S)Nc2cccnc2)cc1	-135*
O=C(/C=C/c1ccccc1)NCc1ccco1	-72*
O=C(NCc1ccc2c(c1)OCO2)c1ccccc1Cl	-100*
CCOc1cccc(C(=O)NC2CCCCC2)c1	-67*
C=CCc1cccc(/C=C/c2cc(=O)c3ccccc3[nH]2)c1O	-71*
Cn1nc(OC(=O)Nc2ccc(Cl)cc2)cc1C(F)(F)F	-85*
CCN(CC(=O)NCc1ccc(F)cc1)C(=O)/C=C/c1ccc(S(=O)(=O)N(CC)CC)cc1	-79*
COc1ccccc1C(O)Cc1nc2ccccc2n1C (stereo not given)	-87*
CCC(=O)Nc1cccc(NC(=S)NC(=O)c2ccc(C)cc2)c1	-156*
N#Cc1c(N2CCSCC2)nsc1-c1ccccc1Cl	-63*
CSc1ccc(C2c3[nH]c4ccccc4c3CCN2C(=O)c2ccnn2C)cc1 (stereo not given)	-166*
COc1ccc(C(=O)/C=C\c2ccc(NC(=O)c3cccs3)cc2)cc1	-129*
Cc1ccc(C(=O)Nc2ccc3c(c2)OCO3)cc1S(=O)(=O)N1CCCC1	-114*
CC(C)(C)NCC(=O)N/N=C/c1ccc(OCc2ccccc2)cc1	-72*
O=C(Nc1ccc(Cl)cc1)c1sccc1-n1cccc1	-66*
O=C(/C=C/c1cnc2ccccc2n1)NC12CC3CC(CC(C3)C1)C2	-140*
O=C(NNC(=S)Nc1ccccc1Cl)c1ccccc1	-98*
C/C(=N\NC(=S)Nc1cccc(C)c1)c1ccccc1	-100*
O=C(Nc1ccc2ccccc2c1)c1cnccn1	-129*
SMILES	aSyn 5UTR act
CN(C)c1nc(-c2ccccn2)nnc1-c1ccccc1	79
COc1ccc(-c2nc3c4ccccc4[nH]c(=O)n3n2)cc1	-82*
CCOCC(=O)Nc1nc2ccc(OC)cc2s1	-89*
COc1ccc(-c2csc(NC(=O)COC(=O)c3ccco3)n2)cc1	-140*
CCOC(=O)c1cnc(SCC(C)C)nc1N	-104*
COc1ccc(/C(C)=N/Nc2ccc(C(=O)O)cc2)c(OC)c1	-140*
COc1cccc(Nc2ccc(C(=O)O)cc2N)c1	-118*
CCOCC(=O)Nc1c(C(=O)Nc2ccc3c(c2)OCO3)oc2ccccc12	-151*
O=C(O)/C=C/c1ccc2ccccc2n1	-64*
COc1ccc(OC)c(-c2cc(C(=O)NCc3ccco3)no2)c1	-69*
CC(=O)c1ccc(OCc2cc(C(=O)N3CCN(c4ccccc4)CC3C)no2)cc1 (stereo not given)	-163*
c1ccc2c(-c3cn4ccccc4n3)c[nH]c2c1	-281*
O=C(/C=C\c1ccccc1[N+](=O)[O-])Nc1ccccc1	-194*
CCC(=O)NC(c1ccc(C)cc1)c1cc([N+](=O)[O-])c2cccnc2c1O (stereo not given)	64

Source: PubChem
